What was measured:
Assay in all cases: DAPPL (digital affinity profiling via proximity ligation, sequencing); 10 mM Tris-HCl pH 7.5, 50 mM NaCl, 1 mM DTT, 4% glycerol, room temperature, 30 min; GST-TFs on glutathione beads, 16-mer random dsDNA library, 0.1% formaldehyde crosslink after washing; high values mean tight binding
Settings in all cases: protein: recombinant; tags: N-terminal GST; dsDNA, one strand shown
FLI1 = biological target: T1, FLI1 (Homo sapiens, UniProt Q01543 1-452)
T1 sequence: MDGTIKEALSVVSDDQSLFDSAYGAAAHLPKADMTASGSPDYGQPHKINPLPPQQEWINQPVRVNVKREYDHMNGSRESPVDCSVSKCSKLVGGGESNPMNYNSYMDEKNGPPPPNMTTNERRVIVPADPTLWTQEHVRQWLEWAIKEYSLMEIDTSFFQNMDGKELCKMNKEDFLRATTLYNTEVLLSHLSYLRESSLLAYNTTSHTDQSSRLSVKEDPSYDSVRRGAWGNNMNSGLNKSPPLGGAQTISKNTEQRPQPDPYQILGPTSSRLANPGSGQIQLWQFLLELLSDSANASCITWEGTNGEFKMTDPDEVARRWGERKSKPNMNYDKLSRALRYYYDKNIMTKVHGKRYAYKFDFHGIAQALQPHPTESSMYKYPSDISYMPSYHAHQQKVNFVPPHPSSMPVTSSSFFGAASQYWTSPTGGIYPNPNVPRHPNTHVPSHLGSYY
How it was run: (§1)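 Binding signal is given per hexamer as its read frequency for a factor divided by its frequency in the tag-only sample. GST-fused human transcription factors were expressed in yeast, captured on glutathione beads, barcoded with DNA and pooled with that sample, then incubated with 200 nmole of a 16-mer random double-stranded DNA library in Tris/NaCl/DTT/glycerol buffer for 30 min at room temperature. The pools were then washed, crosslinked, proximity-ligated, amplified by PCR and sequenced on an Illumina NextSeq500.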

ELK1 = biological target: T2, ELK1 (Homo sapiens, UniProt P19419 1-428)
T2 sequence: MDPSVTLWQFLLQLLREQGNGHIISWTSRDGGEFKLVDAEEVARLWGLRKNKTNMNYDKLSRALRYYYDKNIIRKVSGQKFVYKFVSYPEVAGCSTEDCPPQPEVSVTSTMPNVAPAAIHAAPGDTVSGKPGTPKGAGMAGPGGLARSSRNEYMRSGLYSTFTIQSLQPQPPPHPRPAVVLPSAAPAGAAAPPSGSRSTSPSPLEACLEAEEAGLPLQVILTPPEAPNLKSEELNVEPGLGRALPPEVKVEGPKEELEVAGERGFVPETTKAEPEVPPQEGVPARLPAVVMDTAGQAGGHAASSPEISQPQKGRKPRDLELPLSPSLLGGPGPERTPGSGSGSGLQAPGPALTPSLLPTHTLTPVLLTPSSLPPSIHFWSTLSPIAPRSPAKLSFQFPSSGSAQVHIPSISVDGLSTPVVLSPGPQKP
How it was run: as §1

GABPA = biological target: T3, GABPA (Homo sapiens, UniProt Q06546 1-454)
T3 sequence: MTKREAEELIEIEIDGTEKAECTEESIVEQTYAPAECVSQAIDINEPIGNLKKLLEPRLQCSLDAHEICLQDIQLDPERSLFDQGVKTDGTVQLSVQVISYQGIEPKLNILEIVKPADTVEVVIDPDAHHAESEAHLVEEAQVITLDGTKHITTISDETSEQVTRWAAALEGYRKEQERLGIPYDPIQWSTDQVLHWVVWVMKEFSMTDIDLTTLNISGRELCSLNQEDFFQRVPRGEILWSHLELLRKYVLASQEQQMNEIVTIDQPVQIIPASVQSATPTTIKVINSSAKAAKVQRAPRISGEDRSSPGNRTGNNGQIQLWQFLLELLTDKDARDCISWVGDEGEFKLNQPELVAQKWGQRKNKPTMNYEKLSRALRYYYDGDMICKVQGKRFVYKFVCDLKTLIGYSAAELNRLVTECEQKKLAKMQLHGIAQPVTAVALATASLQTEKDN
How it was run: as §1

ERG = biological target: T4, ERG (Homo sapiens, UniProt P11308 1-479)
T4 sequence: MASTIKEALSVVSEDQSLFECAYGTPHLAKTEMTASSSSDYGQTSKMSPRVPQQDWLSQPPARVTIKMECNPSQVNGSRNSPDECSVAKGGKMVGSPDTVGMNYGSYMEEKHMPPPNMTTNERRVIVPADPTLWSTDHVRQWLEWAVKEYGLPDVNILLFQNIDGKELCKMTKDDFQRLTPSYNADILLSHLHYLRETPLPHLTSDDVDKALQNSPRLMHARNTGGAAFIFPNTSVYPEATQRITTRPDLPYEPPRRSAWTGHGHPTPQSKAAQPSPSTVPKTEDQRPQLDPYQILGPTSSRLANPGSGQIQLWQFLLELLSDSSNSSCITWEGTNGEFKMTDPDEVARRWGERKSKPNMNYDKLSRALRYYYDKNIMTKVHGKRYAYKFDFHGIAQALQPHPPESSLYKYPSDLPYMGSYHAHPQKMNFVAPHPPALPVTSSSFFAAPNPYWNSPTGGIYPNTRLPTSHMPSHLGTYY
How it was run: as §1

ELF1 = ELF1 (Homo sapiens, UniProt P32519 1-619)
Chain of ELF1 (P32519 whole entry): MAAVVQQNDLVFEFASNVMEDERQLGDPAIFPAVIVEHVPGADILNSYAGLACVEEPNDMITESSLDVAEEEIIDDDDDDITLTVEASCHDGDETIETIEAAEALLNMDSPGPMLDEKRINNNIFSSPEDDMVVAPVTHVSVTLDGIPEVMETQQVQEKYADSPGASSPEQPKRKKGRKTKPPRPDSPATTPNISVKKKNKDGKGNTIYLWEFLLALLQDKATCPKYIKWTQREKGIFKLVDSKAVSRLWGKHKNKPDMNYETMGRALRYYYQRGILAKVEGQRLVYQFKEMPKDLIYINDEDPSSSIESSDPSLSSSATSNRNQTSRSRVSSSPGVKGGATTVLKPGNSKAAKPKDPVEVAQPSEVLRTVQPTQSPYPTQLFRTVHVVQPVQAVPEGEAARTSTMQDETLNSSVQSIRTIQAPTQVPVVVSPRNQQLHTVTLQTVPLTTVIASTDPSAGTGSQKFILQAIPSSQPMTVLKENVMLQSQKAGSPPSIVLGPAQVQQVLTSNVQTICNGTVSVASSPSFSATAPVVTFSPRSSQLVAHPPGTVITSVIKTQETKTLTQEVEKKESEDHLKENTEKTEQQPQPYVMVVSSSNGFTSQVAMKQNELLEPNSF
How it was run: as §1

EHF = biological target: T5, EHF (Homo sapiens, UniProt Q9NZC4 1-300)
T5 sequence: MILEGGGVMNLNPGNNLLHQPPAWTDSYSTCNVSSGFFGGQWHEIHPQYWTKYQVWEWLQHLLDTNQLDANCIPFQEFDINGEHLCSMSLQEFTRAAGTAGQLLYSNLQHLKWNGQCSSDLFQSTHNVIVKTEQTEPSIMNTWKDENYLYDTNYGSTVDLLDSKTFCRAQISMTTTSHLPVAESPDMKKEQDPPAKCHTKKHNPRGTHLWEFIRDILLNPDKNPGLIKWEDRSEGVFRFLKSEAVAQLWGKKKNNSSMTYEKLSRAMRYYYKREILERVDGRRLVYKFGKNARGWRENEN
How it was run: as §1

SPI1 = SPI1 (Homo sapiens, UniProt P17947 1-270)
How it was run: as §1

SPIB = SPIB (Homo sapiens, UniProt Q01892 1-262)
Chain of SPIB (Q01892 whole entry): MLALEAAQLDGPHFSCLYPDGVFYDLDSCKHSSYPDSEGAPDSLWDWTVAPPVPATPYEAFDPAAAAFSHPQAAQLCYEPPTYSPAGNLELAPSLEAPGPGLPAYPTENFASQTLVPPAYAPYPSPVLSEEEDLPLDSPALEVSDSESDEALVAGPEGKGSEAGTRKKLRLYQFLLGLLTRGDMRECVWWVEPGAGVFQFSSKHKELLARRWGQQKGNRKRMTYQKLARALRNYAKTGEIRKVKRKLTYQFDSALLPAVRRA
How it was run: as §1

ELK3 = biological target: T6, ELK3 (Homo sapiens, UniProt P41970 1-407)
T6 sequence: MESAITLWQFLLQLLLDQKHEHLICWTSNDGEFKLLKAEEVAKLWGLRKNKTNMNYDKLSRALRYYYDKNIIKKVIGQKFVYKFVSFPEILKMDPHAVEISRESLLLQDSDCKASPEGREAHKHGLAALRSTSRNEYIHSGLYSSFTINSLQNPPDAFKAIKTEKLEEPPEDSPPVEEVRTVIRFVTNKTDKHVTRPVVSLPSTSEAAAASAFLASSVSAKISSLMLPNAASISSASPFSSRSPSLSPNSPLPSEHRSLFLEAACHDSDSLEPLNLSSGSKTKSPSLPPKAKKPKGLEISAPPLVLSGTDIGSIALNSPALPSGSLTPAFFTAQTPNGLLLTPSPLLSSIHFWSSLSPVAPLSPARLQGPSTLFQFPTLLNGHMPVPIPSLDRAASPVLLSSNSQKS
How it was run: as §1

In the case of CCTGGA, the binding signal (FLI1) was 1.53 fold enrichment (6-mer frequency, TF over GST control), the binding signal (ELK1) was 1.44 fold enrichment (6-mer frequency, TF over GST control) and the binding signal (GABPA) was 1.43 fold enrichment (6-mer frequency, TF over GST control). For the same sequence, the binding signal (ERG) was 1.45 fold enrichment (6-mer frequency, TF over GST control), the binding signal (ELF1) was 1.4 fold enrichment (6-mer frequency, TF over GST control) and the binding signal (EHF) was 1.44 fold enrichment (6-mer frequency, TF over GST control). The binding signal (SPI1) was 1.21 fold enrichment (6-mer frequency, TF over GST control), the binding signal (SPIB) was 1.5 fold enrichment (6-mer frequency, TF over GST control) and the binding signal (ELK3) was 1.39 fold enrichment (6-mer frequency, TF over GST control).

Reference: publication PMC7862700, “An all-to-all approach to the identification of sequence-specific readers for epigenetic DNA modifications on cytosine”
